Bioassay records from PubChem BioAssay.
This is a sample that favours compounds with a hit; in the whole collection about 3.8% have one here.
ERa SRC1 inh – blocks coactivator binding to human estrogen receptor alpha; TR-FRET ER-alpha LBD / SRC-1 peptide, estradiol-bound; inhibition, % at 25.6 µM; 86,000 tested, 1.7% active; in the data active = inhibition above about 50%
Target sequence (P03372 whole entry, looked up, the tested form may be a part): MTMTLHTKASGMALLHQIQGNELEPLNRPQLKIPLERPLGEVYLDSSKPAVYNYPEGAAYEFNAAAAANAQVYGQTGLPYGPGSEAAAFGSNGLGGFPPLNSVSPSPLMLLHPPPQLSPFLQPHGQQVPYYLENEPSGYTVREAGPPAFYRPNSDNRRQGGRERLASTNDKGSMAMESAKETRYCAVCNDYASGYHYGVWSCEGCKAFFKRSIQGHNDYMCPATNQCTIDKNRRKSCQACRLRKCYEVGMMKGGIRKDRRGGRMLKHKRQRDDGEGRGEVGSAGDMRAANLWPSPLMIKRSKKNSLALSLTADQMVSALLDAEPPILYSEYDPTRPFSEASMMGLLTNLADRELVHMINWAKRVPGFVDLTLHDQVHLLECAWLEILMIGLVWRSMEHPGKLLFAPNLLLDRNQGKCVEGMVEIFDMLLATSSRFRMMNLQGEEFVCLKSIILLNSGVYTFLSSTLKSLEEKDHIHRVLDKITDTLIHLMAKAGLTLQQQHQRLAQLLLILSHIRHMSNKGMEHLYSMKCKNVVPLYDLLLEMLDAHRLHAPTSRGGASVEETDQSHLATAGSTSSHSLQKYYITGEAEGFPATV
MT1-MMP txn act – MT1-MMP promoter transcription activation. activation factor at 10 µM. 86,000 tested, 0.16% active. HT1080 MT1-MMP promoter luciferase reporter, luminescence, overnight; active compounds read high;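 active = activation factor of at least 2 for MT1-MMP transcription at 10 µM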
ERb coact inh – blocks coactivator binding to human estrogen receptor beta | Q92731 | TR-FRET ER-beta LBD / SRC1-Cy5 peptide binding; receptor agonist-loaded with 1 µM estradiol | inhibition, % at 25.6 µM | 86,000 tested, 1.3% active;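 active = compounds whose percent inhibition of the receptor-coactivator binding signal exceeds about 50% in the single-dose screen, limit read from the data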
Calb biofilm kill – kills Candida albicans biofilms | C. albicans biofilm + clotrimazole, Alamar Blue | inhibition, % at 6 µM | 85,000 tested, 0.14% active | AID 834;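 active = inhibition above 20%; inactive = inhibition below 20%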;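 also: preformed 24 hr biofilms exposed to compound for 48 hr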
ERa coact pot – ER-alpha (human) coactivator binding potentiation; P03372; TR-FRET ERalpha-LBD/SRC-Cy5 coactivator binding, 2 h; 100 = basal binding, no effect; coactivator binding (% of control), % at 25.6 µM; 86,000 tested, 1.3% active; AID 639; in the data active = activity above about 200%;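 also: binding measured in presence of low estradiol as agonist stimulus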
Smad3 FoxH1 inh – Smad3 (human) transcription factor binding inhibition; inhibition, % at 25 µM; 88,000 tested, 0.29% active; AID 630; P84022; TR-FRET Smad3/Dy647-FoxH1 peptide binding, europium anti-His;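 active = compounds that reduce the energy-transfer binding signal between the protein and its labelled peptide by more than half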
A number is an active result; i = inactive; nt = no result given; [ ] = another dose, or the depositor's remark.

SMILES | ERa SRC1 inh | MT1-MMP txn act | ERb coact inh | Calb biofilm kill | ERa coact pot | Smad3 FoxH1 inh
CCOc1cccc(C(=O)Nc2nc(-c3ccc(S(=O)(=O)N4CCOCC4)cc3)cs2)c1 | i | i | i | i | i | i
COc1ccc(-n2nnnc2SCC(N)=O)cc1 | i | i | i | i | i | i
O=C(NCCc1ccccc1)C1CCN(S(=O)(=O)N2CCCC2)CC1 | i | i | i | i | i | i
CCOc1cccc(-c2nnc3sc(-c4ccco4)nn23)c1 | i | i | i | i | 244 | i
Cc1cccc(-n2c(SCc3cc(=O)n4c(C)cccc4n3)nc3[nH]ncc3c2=O)c1 | i | i | 53 | i | i | i
CCc1nc(N2CCN(C(=O)c3ccco3)CC2)c2oc3ccccc3c2n1 | i | i | i | i | i | i
CCCCNC(=O)c1ccc2nc(-c3ccco3)c(-c3ccco3)nc2c1 | nt | i | nt | nt | nt | nt
CCC(CC)n1[nH]c(=O)c2c(C)cc(C)nc21 | i | i | i | i | i | i
Cc1oc(-c2ccccc2Cl)cc1-c1nn2c(-c3ccco3)nnc2s1 | 58 | i | 52[fluorescence artefact?] | i | i | i
COc1ccc(C(=O)Nc2nc3cc(OC)c(OC)cc3c(=O)[nH]2)cc1 | i | i | i | i | 434.3 | i
CN(/N=C/c1cccnc1)c1cnn(-c2ccc(F)c(Cl)c2)c(=O)c1Cl | 61 | i | i | i | i | i
Cc1ccc(C(=O)c2c(C)oc3c2C(=O)C(=O)c2ccccc2-3)cc1 | i | i | i | i | i | i
O=C(O)CCn1ccnc1-c1ccccc1 | i | i | i | i | 475 | i
O=C(Cn1c(=O)oc2cc(S(=O)(=O)N3CCCC3)ccc21)Nc1cccc(C(F)(F)F)c1 | 60[fluorescence artefact?] | i | i | i | 234[fluorescence artefact?] | i
CC1CCCC(C)N1C(=O)Nc1cccc(Cl)c1 (configuration not stated) | i | i | 52.8 | i | i | i
O=S(=O)(O)CCCc1cccc2ccccc12 | nt | nt | nt | nt | nt | i
Nc1c(C(=O)NCCN2CCOCC2)c2nc3ccccc3nc2n1-c1ccccc1 | i | i | i | i | i | i
Cc1cc(-c2ccc(Cl)cc2)c(C#N)c(N)n1 | i | i | i | i | 285[fluorescence artefact?] | i
CCOc1cc(C2c3c(oc4cc(C)c(Cl)cc4c3=O)C(=O)N2Cc2ccco2)ccc1O (configuration not stated) | 83.9[fluorescence artefact?] | i | i | i | i | i
Cc1ccc(CNC(=O)[C@H](C)[C@@H]2C[C@@]2(C)[C@@H](NC(=O)OCc2ccccc2)c2ccccc2)c(F)c1F | nt | i | nt | nt | nt | nt
COC(=O)c1ccc(C(NC(=O)OCc2ccccc2)/C(F)=C/[C@@H](C)C(=O)NCc2cc(C)on2)cc1 (some centres not stated) | nt | i | nt | nt | nt | nt
Cc1ccccc1NC(=O)CSc1nc(N)c(C#N)c(-c2cccs2)c1C#N | i | i | 51[fluorescence artefact?] | i | 319[fluorescence artefact?] | i
Cc1nccn1CCC(=O)O | i | i | i | i | i | i
Nc1ccc(Cl)c(NC(=O)c2cccs2)c1 | i | i | i | i | i | i
Nc1cc(-c2nn[nH]n2)ccc1F | i | i | 60[fluorescence artefact?] | i | i | i
SMILES | ERa SRC1 inh | MT1-MMP txn act | ERb coact inh | Calb biofilm kill | ERa coact pot | Smad3 FoxH1 inh
CCOc1ccccc1-c1nc(-c2ccc(NC(=O)c3ccc(Br)o3)cc2)no1 | i | i | i | i | 384 | i
O=C(O)[C@H]1CCCN1Cc1c[nH]c2ccccc12 | nt | nt | nt | nt | nt | i
O=C(NCCN1CCCCCC1)c1ccc(CS(=O)(=O)c2ccc(Br)cc2)o1 | 80.6[fluorescence artefact?] | nt | i | i | i | i
COCC(=O)N(C)C1(c2nnnn2CCOC(=O)Nc2cccc3ccccc23)CCCC1 | i | i | 61[fluorescence artefact?] | i | i | i
Cc1occc1C(=O)NCCCc1ccccc1 | i | i | 57.9 | i | i | i
COc1ccc(Nc2nc(C)nc3c2nnn3Cc2ccccc2)cc1OC | i | i | i | i | i | i
O=c1c2c([nH]c3ccccc13)CCCC2 | i | i | i | i | i | i
Cc1cc(NS(=O)(=O)c2ccc(Nc3nc(-c4sc(N)nc4C)cs3)cc2)no1 | i | i | 56[fluorescence artefact?] | i | i | i
O=C(O)[C@@H]1[C@H](C(=O)NCc2ccncc2)[C@@H]2C=C[C@H]1O2 | nt | nt | nt | nt | nt | i
COC(=O)[C@@]1(Cc2ccccc2)[C@H]2c3cc(C(=O)N4CCCC4)n(C)c3C[C@H]2CN1C(=O)c1ccccc1 | nt | i | nt | nt | nt | nt
CN(C)c1ccc(-c2nn3c(-c4ccccc4Cl)nnc3s2)cc1 | 72[fluorescence artefact?] | i | i | i | i | i
CCCCn1ccnc1C(=O)c1cccc(S(=O)(=O)N2CC(C)CC(C)C2)c1 (configuration not stated) | i | i | i | i | i | i
Cc1ccc(C2=C(Cl)C(=O)C(c3ccc(C)cc3)=C(Cl)C2=O)cc1 | nt | nt | nt | nt | nt | 52
O=C(Cn1c(=O)oc2ccccc21)Nc1ccc(S(=O)(=O)N2CCCCC2)cc1 | 63[fluorescence artefact?] | i | i | i | i | i
CCOc1ccc(C2C(C(=O)c3cccs3)=C(O)C(=O)N2CCCn2ccnc2)cc1 (configuration not stated) | i | i | i | i | i | i
Cc1c(N)cccc1-c1nc2ccccc2[nH]1 | i | i | i | i | i | i
O=C(CSC1=NCCN1)Nc1ccccc1 | nt | nt | nt | nt | nt | i
CCC1(C)N=C(c2ccc3c(c2)OCO3)CC(c2ccccc2O)N1 (configuration not stated) | i | 2.4 | i | i | i | i
O=C1C=C(NCC2CCCO2)CC(c2ccccc2)C1 (configuration not stated) | i | i | i | i | i | i
Cc1ccc(-n2ncc3c(=O)[nH]c(SCC(=O)N4CCCC4)nc32)cc1C | i | i | i | i | i | i
O=C(NCc1ccccc1)c1ccc(C(=O)N(C2CCCCC2)C2CCCCC2)cc1 | i | nt | i | 75.7 | i | i
CCn1c(SCC(=O)N2CCOCC2)nc2sc3c(c2c1=O)CCCC3 | i | i | i | i | i | i
O=C(O)CC(Cn1[nH]nnc1=S)c1ccccc1 (configuration not stated) | i | i | 52.2 | i | i | i
COc1cc2c(cc1OC)-c1cc(NCc3ccccn3)nc(=O)n1CC2 | i | i | i | i | 513.1[fluorescence artefact?] | i
CCN(CC)C(=O)CSc1ncnc2c(-c3cccs3)nsc12 | 51[fluorescence artefact?] | i | 51[fluorescence artefact?] | i | i | i
SMILES | ERa SRC1 inh | MT1-MMP txn act | ERb coact inh | Calb biofilm kill | ERa coact pot | Smad3 FoxH1 inh
O=C(Nc1ccc(O)cc1)C1CC=CCC1 (configuration not stated) | i | i | 68 | i | i | i
C=CCN1C(c2ccccc2)=CS/C1=C(\C#N)c1nnc2n1CCCCC2 | i | i | i | i | i | 51
CC12CC3CC(C)(C1)CC(C(=O)Nc1nn[nH]n1)(C3)C2 | i | i | i | i | 226.3 | i
Cc1ccc(-n2ncc3c(=O)[nH]c(SCC(=O)N4CCN(c5ccccc5)CC4)nc32)cc1 | i | i | 52.7[fluorescence artefact?] | i | i | i
Cc1ccc(-n2ncc3c(=O)[nH]c(SCC(=O)N4CCOCC4)nc32)cc1 | i | i | i | i | i | i
COC(=O)c1ccc(C(/C=C/[C@@H](C)C(=O)NCc2ccc(C)o2)NC(=O)OCc2ccccc2)cc1 (some centres not stated) | nt | i | nt | nt | nt | nt
C[C@@]1(C(NC(=O)Cc2ccc(C(F)(F)F)cc2)c2ccc(-c3ccccc3)cc2)C[C@H]1C1CCCCC1 (some centres not stated) | nt | i | nt | nt | nt | nt
COc1cccc2c1C(=N)c1c(O)c3c(c(O)c1C2=O)C[C@](O)(C(C)=O)C[C@@H]3O[C@@H]1C[C@H](N)[C@@H](O)[C@H](C)O1 | nt | nt | nt | nt | nt | i
